Holding throughout (assay): DAPPL (digital affinity profiling via proximity ligation, sequencing); 10 mM Tris-HCl pH 7.5, 50 mM NaCl, 1 mM DTT, 4% glycerol, room temperature, 30 min; GST-TFs on glutathione beads, 16-mer random dsDNA library, 0.1% formaldehyde crosslink after washing; high values mean tight binding
Holding throughout (conditions): protein: recombinant; tags: N-terminal GST; dsDNA, one strand shown

Test [1] deals with T1, ERF (Homo sapiens, UniProt P50548 1-548).
T1 sequence: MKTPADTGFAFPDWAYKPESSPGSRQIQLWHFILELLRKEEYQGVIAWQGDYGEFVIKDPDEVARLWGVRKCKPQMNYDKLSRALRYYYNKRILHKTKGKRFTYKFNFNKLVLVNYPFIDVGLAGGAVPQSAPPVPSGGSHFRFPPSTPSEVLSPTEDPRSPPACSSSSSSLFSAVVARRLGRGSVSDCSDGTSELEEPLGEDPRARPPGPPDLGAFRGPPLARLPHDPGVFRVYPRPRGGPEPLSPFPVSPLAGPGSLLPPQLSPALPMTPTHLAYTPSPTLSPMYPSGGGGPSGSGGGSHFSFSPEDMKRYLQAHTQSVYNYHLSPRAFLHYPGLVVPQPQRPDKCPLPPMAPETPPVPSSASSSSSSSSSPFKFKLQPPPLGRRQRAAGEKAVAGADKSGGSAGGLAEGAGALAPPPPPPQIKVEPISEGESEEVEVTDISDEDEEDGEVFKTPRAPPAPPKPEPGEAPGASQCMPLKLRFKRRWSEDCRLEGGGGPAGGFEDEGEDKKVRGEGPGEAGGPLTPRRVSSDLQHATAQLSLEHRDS
The procedure, abridged: (§1)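 Human transcription factors carrying a GST fusion were produced in yeast, bound to glutathione beads, tagged with DNA barcodes and pooled together with a tag-only sample. Each pool was held with 200 nmole of a random double-stranded 16-mer DNA library in Tris/NaCl/DTT/glycerol buffer for 30 min at room temperature, then washed, crosslinked in 0.1% formaldehyde, proximity-ligated with BsaI/T4 ligase (1 h, 37 °C), PCR-amplified and sequenced on an Illumina NextSeq500. Binding signal is the read frequency of each hexamer for a given factor divided by its frequency in the tag-only sample.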

Test [2] deals with T2, ETV3L (Homo sapiens, UniProt Q6ZN32 1-361).
T2 sequence: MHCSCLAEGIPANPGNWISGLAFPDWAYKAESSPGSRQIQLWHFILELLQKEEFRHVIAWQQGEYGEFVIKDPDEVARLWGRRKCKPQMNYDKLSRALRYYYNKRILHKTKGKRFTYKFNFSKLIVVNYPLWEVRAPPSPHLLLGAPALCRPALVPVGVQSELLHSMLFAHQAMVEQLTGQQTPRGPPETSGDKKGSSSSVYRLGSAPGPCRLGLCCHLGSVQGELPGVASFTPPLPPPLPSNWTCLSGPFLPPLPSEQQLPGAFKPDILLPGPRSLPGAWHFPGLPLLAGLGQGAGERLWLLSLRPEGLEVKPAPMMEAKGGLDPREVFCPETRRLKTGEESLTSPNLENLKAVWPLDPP
The method, boiled down:
as §1

Test [3] concerns the target T3, ETS2 (Homo sapiens, UniProt P15036 1-469).
T3 sequence: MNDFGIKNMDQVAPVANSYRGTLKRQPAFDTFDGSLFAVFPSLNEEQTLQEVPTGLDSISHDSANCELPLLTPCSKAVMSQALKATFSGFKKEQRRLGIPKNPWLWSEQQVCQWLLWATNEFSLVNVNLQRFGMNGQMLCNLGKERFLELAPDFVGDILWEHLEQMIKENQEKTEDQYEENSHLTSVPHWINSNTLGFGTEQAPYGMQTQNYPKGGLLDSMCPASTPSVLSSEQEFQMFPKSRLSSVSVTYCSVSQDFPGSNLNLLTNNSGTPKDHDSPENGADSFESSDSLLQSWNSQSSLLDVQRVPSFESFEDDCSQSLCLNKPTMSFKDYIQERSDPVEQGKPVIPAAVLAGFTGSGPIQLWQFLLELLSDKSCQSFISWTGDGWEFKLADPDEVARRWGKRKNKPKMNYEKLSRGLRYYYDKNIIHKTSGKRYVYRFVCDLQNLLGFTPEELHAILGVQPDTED
The procedure, abridged:
as §1

Test [4] has as its target T4, SPDEF (Homo sapiens, UniProt O95238 1-335).
T4 sequence: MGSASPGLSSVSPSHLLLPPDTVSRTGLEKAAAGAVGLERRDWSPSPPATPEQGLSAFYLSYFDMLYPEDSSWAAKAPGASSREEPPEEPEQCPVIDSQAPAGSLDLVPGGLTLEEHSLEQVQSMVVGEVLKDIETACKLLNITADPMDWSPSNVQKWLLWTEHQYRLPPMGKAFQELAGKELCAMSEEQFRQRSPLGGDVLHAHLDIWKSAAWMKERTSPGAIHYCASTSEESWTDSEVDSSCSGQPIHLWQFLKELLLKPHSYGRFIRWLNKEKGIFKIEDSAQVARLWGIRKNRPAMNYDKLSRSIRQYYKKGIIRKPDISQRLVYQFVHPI
The method, boiled down:
as §1

Test [5] deals with T5, ETV7 (Homo sapiens, UniProt Q9Y603 1-341).
T5 sequence: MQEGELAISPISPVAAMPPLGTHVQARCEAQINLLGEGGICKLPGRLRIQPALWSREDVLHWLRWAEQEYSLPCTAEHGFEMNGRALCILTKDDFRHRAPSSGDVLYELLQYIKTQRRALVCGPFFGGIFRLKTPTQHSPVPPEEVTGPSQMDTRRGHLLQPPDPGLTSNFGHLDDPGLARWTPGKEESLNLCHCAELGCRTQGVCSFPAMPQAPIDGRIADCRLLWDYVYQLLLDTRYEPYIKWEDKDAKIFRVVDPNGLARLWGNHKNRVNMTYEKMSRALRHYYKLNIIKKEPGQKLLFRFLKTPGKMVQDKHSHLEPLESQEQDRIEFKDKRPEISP
The procedure, abridged:
as §1

Test [6] deals with T6, ELF5 (Homo sapiens, UniProt Q9UKW6-2 1-255).
T6 sequence: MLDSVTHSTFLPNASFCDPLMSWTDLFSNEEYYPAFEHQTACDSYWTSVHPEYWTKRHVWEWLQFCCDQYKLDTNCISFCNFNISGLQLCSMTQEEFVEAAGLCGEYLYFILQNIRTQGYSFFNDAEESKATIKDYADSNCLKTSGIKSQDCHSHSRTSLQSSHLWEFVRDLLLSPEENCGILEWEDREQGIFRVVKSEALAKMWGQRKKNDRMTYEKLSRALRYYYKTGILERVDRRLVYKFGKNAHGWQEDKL
The procedure, abridged: as §1

Test [7] has as its target T7, ETV3 (Homo sapiens, UniProt P41162-2 1-143).
T7 sequence: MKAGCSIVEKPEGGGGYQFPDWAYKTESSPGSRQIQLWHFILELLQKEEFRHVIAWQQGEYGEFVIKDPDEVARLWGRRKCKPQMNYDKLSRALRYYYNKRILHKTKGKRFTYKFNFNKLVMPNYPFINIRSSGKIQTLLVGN
The procedure, abridged:
as §1

For test [8], the target named is ETV6 (Homo sapiens, UniProt P41212 1-452). The method, boiled down:
as §1

ETV6, sequence (P41212 whole entry): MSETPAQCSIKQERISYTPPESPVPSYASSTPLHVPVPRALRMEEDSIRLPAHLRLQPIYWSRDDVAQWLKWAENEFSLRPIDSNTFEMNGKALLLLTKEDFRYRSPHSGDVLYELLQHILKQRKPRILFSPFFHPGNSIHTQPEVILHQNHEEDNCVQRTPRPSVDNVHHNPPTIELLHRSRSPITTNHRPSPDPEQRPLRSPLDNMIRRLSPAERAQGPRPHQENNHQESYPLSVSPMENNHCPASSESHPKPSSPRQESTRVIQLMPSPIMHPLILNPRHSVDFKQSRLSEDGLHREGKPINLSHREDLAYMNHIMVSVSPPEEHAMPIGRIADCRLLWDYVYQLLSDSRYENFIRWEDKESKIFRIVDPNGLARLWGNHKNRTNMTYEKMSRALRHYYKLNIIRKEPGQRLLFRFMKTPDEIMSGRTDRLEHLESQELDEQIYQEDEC

With CCTCAA, the binding signal in test [1] is 1.32 fold enrichment (6-mer frequency, TF over GST control); in test [2], 1.58 fold enrichment (6-mer frequency, TF over GST control); in test [3], 1.39 fold enrichment (6-mer frequency, TF over GST control); in test [4] it was 1.38 fold enrichment (6-mer frequency, TF over GST control); in test [5], 1.27 fold enrichment (6-mer frequency, TF over GST control); in test [6], 1.52 fold enrichment (6-mer frequency, TF over GST control). The binding signal was 1.48 fold enrichment (6-mer frequency, TF over GST control) in test [7] and 1.42 fold enrichment (6-mer frequency, TF over GST control) in test [8].

As to CTGCAG, the binding signal in test [1] is 1.07 fold enrichment (6-mer frequency, TF over GST control); in test [2], 1.18 fold enrichment (6-mer frequency, TF over GST control); in test [3] it was 1.18 fold enrichment (6-mer frequency, TF over GST control); in test [4], 1.1 fold enrichment (6-mer frequency, TF over GST control); in test [5], 1.13 fold enrichment (6-mer frequency, TF over GST control); in test [6], 1.09 fold enrichment (6-mer frequency, TF over GST control). The binding signal in test [7] was 1.07 fold enrichment (6-mer frequency, TF over GST control); in test [8] it was 1.11 fold enrichment (6-mer frequency, TF over GST control).

With AGTTCC, the binding signal in test [1] is 1.73 fold enrichment (6-mer frequency, TF over GST control); in test [2], 2.15 fold enrichment (6-mer frequency, TF over GST control); in test [3], 2.17 fold enrichment (6-mer frequency, TF over GST control); in test [4] it was 2.56 fold enrichment (6-mer frequency, TF over GST control); in test [5], 1.94 fold enrichment (6-mer frequency, TF over GST control); in test [6] it was 2.79 fold enrichment (6-mer frequency, TF over GST control). The binding signal was 2.38 fold enrichment (6-mer frequency, TF over GST control) in test [7] and 2.17 fold enrichment (6-mer frequency, TF over GST control) in test [8].

As for GCTCTG, the binding signal in test [1] was 1.03 fold enrichment (6-mer frequency, TF over GST control); in test [2], 1.23 fold enrichment (6-mer frequency, TF over GST control); in test [3], 1.12 fold enrichment (6-mer frequency, TF over GST control); in test [4], 1.06 fold enrichment (6-mer frequency, TF over GST control); in test [5], 1.17 fold enrichment (6-mer frequency, TF over GST control); in test [6], 1.02 fold enrichment (6-mer frequency, TF over GST control). Further, the binding signal in test [7] is 1.17 fold enrichment (6-mer frequency, TF over GST control); in test [8], 1.17 fold enrichment (6-mer frequency, TF over GST control).

Regarding ATACTT, the binding signal was 1.66 fold enrichment (6-mer frequency, TF over GST control) in test [1]; 1.59 fold enrichment (6-mer frequency, TF over GST control) in test [2]; 1.59 fold enrichment (6-mer frequency, TF over GST control) in test [3]; 1.63 fold enrichment (6-mer frequency, TF over GST control) in test [4]; 1.69 fold enrichment (6-mer frequency, TF over GST control) in test [5]; 1.84 fold enrichment (6-mer frequency, TF over GST control) in test [6]. Moreover, the binding signal is 1.63 fold enrichment (6-mer frequency, TF over GST control) in test [7] and 1.87 fold enrichment (6-mer frequency, TF over GST control) in test [8].

Turning to TTGCTC, the binding signal in test [1] is 1.44 fold enrichment (6-mer frequency, TF over GST control); in test [2], 1.28 fold enrichment (6-mer frequency, TF over GST control); in test [3] it was 1.33 fold enrichment (6-mer frequency, TF over GST control); in test [4] it was 1.2 fold enrichment (6-mer frequency, TF over GST control); in test [5], 1.59 fold enrichment (6-mer frequency, TF over GST control); in test [6], 1.18 fold enrichment (6-mer frequency, TF over GST control). The binding signal was 1.2 fold enrichment (6-mer frequency, TF over GST control) in test [7] and 1.22 fold enrichment (6-mer frequency, TF over GST control) in test [8].

Regarding TTCATA, the binding signal in test [1] was 1.19 fold enrichment (6-mer frequency, TF over GST control); in test [2], 1.23 fold enrichment (6-mer frequency, TF over GST control); in test [3], 1.15 fold enrichment (6-mer frequency, TF over GST control); in test [4], 1.1 fold enrichment (6-mer frequency, TF over GST control); in test [5], 1.12 fold enrichment (6-mer frequency, TF over GST control); in test [6] it was 1.15 fold enrichment (6-mer frequency, TF over GST control). For the same sequence, the binding signal in test [7] is 1.16 fold enrichment (6-mer frequency, TF over GST control); in test [8], 1.14 fold enrichment (6-mer frequency, TF over GST control).

As to TTCACC, the binding signal in test [1] is 1.41 fold enrichment (6-mer frequency, TF over GST control); in test [2], 1.32 fold enrichment (6-mer frequency, TF over GST control); in test [3] it was 1.35 fold enrichment (6-mer frequency, TF over GST control); in test [4] it was 1.32 fold enrichment (6-mer frequency, TF over GST control); in test [5], 1.3 fold enrichment (6-mer frequency, TF over GST control); in test [6], 1.32 fold enrichment (6-mer frequency, TF over GST control). In addition, the binding signal is 1.48 fold enrichment (6-mer frequency, TF over GST control) in test [7] and 1.35 fold enrichment (6-mer frequency, TF over GST control) in test [8].
